Lassa entry inh = qHTS for Inhibitors of binding or entry into cells for Lassa Virus; Lassa virus pseudotype entry inhibition, cell reporter; Potency, µM (doses to about 37.9 µM), for the others: top-dose activity change, negative = inhibition, usual class: inhibitors; 1.2% of 300,000 active; calls by dose curve; tested in HEK293 cells; note: potency is the fitted concentration of half-maximal effect; nearly all actives have a fitted effect of over 50% in size
HCMV antiviral = qHTS Assay for inhibitors of the human cytomegalovirus (HCMV) | HFF cells, HCMV-luciferase reporter, 72 h; hits give low values | 4.5% of 410,000 active | AID 1259415, 2018 | activity change, negative = inhibition, % at 57.5 µM; in the data active = activity change below about -60%; inconclusive = no clear call, values can overlap the other calls; inactive = above about -39%
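Luciferase read-out from HCMV-luciferase-infected HFFs (MOI 1 PFU/cell) 72 h post infection at 37C; compounds added after 16 h cell attachment; activity normalized between buffer-only basal and Salinomycin (10uM) inhibitor controls.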
MARV entry inh = qHTS for inhibitors of binding or entry into cells for Marburg Virus. Marburg virus pseudotyped entry inhibition, cell reporter. Potency, µM (highest dose often 37.8 µM), inactives show at the highest dose activity change, negative = inhibition, usual class: inhibitors. 1.8% of 300,000 active; calls by dose curve; tested in HEK293 cells; note: potency is the fitted concentration of half-maximal effect
Vaccinia mCherry = qHTS for Stage-Specific Inhibitors of Vaccinia Orthopoxvirus: mCherry Reporter Primary qHTS; Vaccinia virus mCherry reporter infection, fluorescence; Potency, µM (series often up to 36.5 µM), for the others: at the top dose activity change, negative = inhibition, actives largely listed as inhibitors; 0.63% of 310,000 active; AID 720579, 2013; calls by dose curve; tested in A549 cells; note: potency is the fitted concentration of half-maximal effect; nearly all actives have a fitted effect of over 35% in size
VACV Venus inh = qHTS for Stage-Specific Inhibitors of Vaccinia Orthopoxvirus: Venus Reporter Primary qHTS | Vaccinia virus Venus reporter expression, fluorescence | Potency, µM (top dose mostly 36.5 µM), without a hit: top-dose activity change, negative = inhibition, actives largely listed as inhibitors | AID 720580, 2013 | 0.46% of 330,000 active; calls by dose curve; tested in A549 cells; note: potency is the fitted concentration of half-maximal effect; nearly all actives have a fitted effect of over 30% in size
FMDV inh = High Throughput Screening for Foot and Mouth Disease Virus Antivirals; 1.2% of 410,000 active; Potency, µM (series often up to 57.9 µM), without a hit: top-dose activity change, negative = inhibition, most hits filed as inhibitors; FMDV antiviral cell-based qHTS; calls by dose curve; tested in HEK293T cells; note: read-out not given here; potency is the fitted concentration of half-maximal effect; nearly all actives have a fitted effect of over 45% in size
* = called active by the depositor; i = inactive; ? = inconclusive; nt = no result shown; [ ] = dose if it differs, or a comment. Only some compounds are listed: those with a hit (about 6.5% of all), similar ones and a draw of the others. % is set by controls: 0 for no effect and ±100 for the full control effect.

SMILES	Lassa entry inh	HCMV antiviral	MARV entry inh	Vaccinia mCherry	VACV Venus inh	FMDV inh
O=C(NCCCN1CCc2ccccc2C1)C1CCN(c2nnc(-n3cccc3)s2)CC1	6%	2	15µM*	-14%	-5%	-30%
O=C1CCCc2cc3c(cc21)CC1(C3)Cc2cc3c(cc2C1)C(=O)CCC3	nt	-81*	nt	-10%	?	?
COc1ccc(CCNC(=O)CCc2cn(Cc3ccc(C)cc3)c3ccccc23)c(OC)c1OC	-23%[46.1 µM]	?	nt	-18%	-15%	-2%
CC(=O)NC(Cc1c(F)c(F)c(F)c(F)c1F)C(=O)NCC(N)C(=O)c1ccccc1 (centres undefined)	nt	nt	nt	-2%	-14%	nt
Cc1ccc(-n2c(O)c(C=NCc3ccccn3)c3ccccc3c2=O)cc1	-8%	-65*	0%	-2%	-24%	-21%
CCN1CC2=C(OC(N)=C(C#N)C2c2cccs2)/C(=C/c2cccs2)C1 (centres undefined)	?	2	?	i	-20%	28µM*
Cc1ccc(C)c(N2CCN(C(=O)c3cc4ccccc4oc3=O)CC2)c1	nt	-62*	nt	-15%	-21%	0%
COc1ccc(/C=C/C(=O)c2nc3ccccc3n2CC(=O)c2ccc(OC)cc2)cc1	-25%	19	?	nt	nt	-11%
CCOC(=O)Cn1cc(C=C2C(=O)N(C)C(=O)N(C)C2=O)c2ccccc21	-11%	36	-16%[46.1 µM]	-18%	3%	-15%
Cc1ccc(C)c(-n2nnc(-c3nc(-c4ccccc4C)no3)c2C)c1	-13%[46.1 µM]	2	nt	-7%[7.34 µM]	-4%[7.34 µM]	35%
CCCCc1c(-c2cccc(OC)c2)ncn1CCc1ccccc1OC	nt	?	nt	-9%	?	25µM*
C=C(C)Cn1c(SCC(=O)Nc2cc(C)ccc2C)nc2sc3c(c2c1=O)CCCC3	26%[46.1 µM]	5	6%[46.1 µM]	-2%	-7%	-24%
CC1Cc2cc(S(=O)(=O)N3CCN(c4ccc(Cl)cc4)CC3)ccc2N1C(=O)C1CC1 (centres undefined)	?	-26	?	-14%	-11%	?
N=C1/C(=C\c2coc3ccccc3c2=O)C(=O)N=C2SC(c3ccncc3)=NN12	14%	28	-3%[46.1 µM]	-9%	14%	16µM*
COc1ccc(CN(C)CC(=O)Nc2ccc(N3CCOCC3)cc2)cc1OC	1%	0	?	-18%	-6%	-18%
O=C1CN(C(=O)COc2ccc(Cl)cc2Cl)C(c2ccc(F)cc2)c2cc(F)ccc2N1 (centres undefined)	?	17	?	-13%	-11%	-19%
CN(C)S(=O)(=O)c1cc(NC(=O)CSc2nn(-c3ccc(Cl)cc3)c(=S)s2)ccc1Cl	?	-85*	?	?	?	?
CCCCn1nc(NC(=O)c2cccc(Cl)c2)c2cc3ccc(C)cc3nc21	0%[46.1 µM]	4	1%[46.1 µM]	-27%	-22%	5%
Cc1ccc(S(=O)(=O)/N=C(\CCl)N2CCOCC2)cc1	?	22	?	?	?	25µM*
Cc1nc2cccnc2n1-c1cccc(C(=O)NCCc2ccc(Cl)cc2)c1	-8%[46.1 µM]	?	nt	-23%	-21%	?
Nc1nc(N)c(S(=O)(=O)c2ccccc2)c(Nc2ccc(Br)cc2)n1	-12%[46.1 µM]	-13	-4%[46.1 µM]	-19%	-14%	-16%
CC(C)c1ccc(Cc2cn3cc(-c4cc5ccccc5oc4=O)nc3s2)cc1	0%[46.1 µM]	-78*	?	?	?	31%
Cc1cc(=O)[nH]c(/N=C(\N)Nc2cccc3ccccc23)n1	?	4	?	-10%	?	-9%
CCCOc1ccccc1C(=O)N(Cc1cccc(Br)c1)C1CCS(=O)(=O)C1 (centres undefined)	?	-32	?	-3%	-10%	0.71µM*
CCCN1CNc2c(c(=O)[nH]c(=S)n2CCc2ccc(OC)cc2OC)C1	nt	nt	nt	i	-14%	nt
SMILES	Lassa entry inh	HCMV antiviral	MARV entry inh	Vaccinia mCherry	VACV Venus inh	FMDV inh
CC(C)c1oc(=O)cc2c1[C@@H](O)[C@H]1OC(=O)[C@@]3(C)C[C@@H](O)[C@@H](O)[C@@]2(C)C13 (some centres undefined)	6.5µM*	-98*	3.3µM*	?	2µM*	?
Cc1cc(C)nc(SCc2cn3ccccc3n2)n1	nt	-60*	nt	nt	nt	15%
COc1cccc(CC(=O)n2nc(N)c3cc4ccc(OC)cc4nc32)c1	nt	55	nt	?	-23%	-24%
CC(=O)OC[C@@H]1O[C@H](CCO/N=C(\C)CCN2CCCc3nc(C)c(C)cc32)C=C[C@@H]1OC(C)=O	nt	nt	-28%[14.2 µM]	nt	nt	nt
Cn1nc(-c2ccccc2)nc2c(=O)n(C)c(=O)nc1-2	nt	nt	nt	1µM*	1µM*	nt
CC[n+]1c(/C=C/N(C)c2ccccc2)n(-c2ccccc2)c2ccc(-c3nc4ccccc4s3)cc21	2.5µM*	nt	?	?	4.5µM*	6.3µM*
CC1(C)CC(N2CCCC2)=CC(=[N+]2CCCCC2)C1	?	-93*	?	nt	nt	?
CCN1CCC(Nc2ccnc3cc(Cl)ccc23)CC1	17%[46.1 µM]	-90*	13µM*	-5%	-7%	-2%
CN(C)c1ccc(CNC(=O)CCCN2C(=O)CCn3nc(-c4cccn4C)cc32)cc1	4%[46.1 µM]	13	nt	-3%	14%	7%
CCc1cccc(NC(=O)c2ccc(CNS(=O)(=O)c3ccc4c(c3)C(C)(C)C(=O)N4C)cc2)c1	?	?	nt	-17%	-18%	22µM*
COc1cccc(N(C(=O)Cn2nnc(-c3ccc(C)cc3)n2)C(C(=O)NC(C)(C)C)c2c[nH]c3ccccc23)c1 (centres undefined)	?	-66*	?	nt	nt	12%
CC(C(=O)NC1CCCCCC1)N(c1ccccc1)S(C)(=O)=O (centres undefined)	-2%	81	8.2µM*	-12%	0%	14%
CC(C)=CCc1cc([C@@H]2COc3c(ccc4c3C=CC(C)(C)O4)C2)c(O)cc1O	nt	-106*	nt	?	?	?
CCCOc1ccc(CC2CCC(=O)NC2=O)cc1 (centres undefined)	nt	-69*	nt	nt	nt	11µM*
CCCCN(C(=O)CSc1n[nH]c(-c2ccc(C)cc2)n1)c1c(N)n(CCCC)c(=O)[nH]c1=O	-1%	?	24%	-13%	0%	43%
Fc1ccc(NC(=S)N2CCCN(c3ccc(C(F)(F)F)cn3)CC2)c(F)c1	nt	-80*	nt	nt	nt	?
CCC1CN(C(=O)N2CCC(C(=O)N3CCN(c4cc(C)ccc4C)CC3)CC2)c2ccccc2O1 (centres undefined)	7%[46.1 µM]	?	nt	?	?	18µM*
COc1ccc(C(=O)c2cn(Cc3ccccc3F)c3cc4c(cc3c2=O)OCCO4)cc1OC	-13%[46.1 µM]	-28	2%[46.1 µM]	-12%	-12%	-9%
Cc1csc2ncnc(N3CCN(C(=S)Nc4ccc(F)cc4F)CC3)c12	?	-77*	?	?	?	?
